Screening data deposited in PubChem by The Scripps Research Institute Molecular Screening Center.
FBW7 activator – FBW7 E3 ligase activators, primary screen, biochemical, AlphaScreen, human; AID 1259310, 2017; hit rate 0.13% among 650,000; normalized activity (activation), % at 26.1 µM; AlphaScreen FBW7–phospho-cyclin E peptide binding, activator screen; F-box/WD repeat-containing protein 7 (Homo sapiens), Q969H0; in the data active = normalized activity above about 1.9%;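 also: purified mutant Fbw7 with reduced substrate affinity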
Target sequence (Q969H0 whole entry, looked up): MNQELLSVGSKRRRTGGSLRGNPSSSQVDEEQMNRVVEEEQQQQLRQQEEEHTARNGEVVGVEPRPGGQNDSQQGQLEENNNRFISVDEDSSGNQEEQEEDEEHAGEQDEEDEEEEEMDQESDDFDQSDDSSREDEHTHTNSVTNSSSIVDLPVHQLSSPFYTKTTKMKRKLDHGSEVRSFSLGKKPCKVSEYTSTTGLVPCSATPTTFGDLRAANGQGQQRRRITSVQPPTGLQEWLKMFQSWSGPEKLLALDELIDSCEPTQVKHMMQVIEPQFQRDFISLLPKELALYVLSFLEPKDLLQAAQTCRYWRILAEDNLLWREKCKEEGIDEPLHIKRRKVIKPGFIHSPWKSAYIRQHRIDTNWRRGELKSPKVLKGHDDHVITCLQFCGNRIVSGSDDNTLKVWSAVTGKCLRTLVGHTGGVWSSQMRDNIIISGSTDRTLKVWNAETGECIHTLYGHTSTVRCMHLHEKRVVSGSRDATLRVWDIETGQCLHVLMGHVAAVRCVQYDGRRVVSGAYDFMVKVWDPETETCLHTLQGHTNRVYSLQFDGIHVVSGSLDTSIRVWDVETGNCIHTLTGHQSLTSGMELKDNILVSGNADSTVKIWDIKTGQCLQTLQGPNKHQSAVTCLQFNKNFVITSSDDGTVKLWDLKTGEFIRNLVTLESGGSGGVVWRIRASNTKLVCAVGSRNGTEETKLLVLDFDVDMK
GPR151 ag – activators of human GPR151, primary screen, cell-based, PathHunter beta-arrestin, luminescence | activation, % at 11.2 µM | G-protein coupled receptor 151 (Homo sapiens), Q8TDV0 | PathHunter beta-arrestin GPR151 cells | AID 1508602, 2020 | hit rate 1% among 650,000; in the data active = activation above about 4.9%;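 also: 0% = median of compound wells and 100% = cells with positive control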
TEAD-YAP inh – TEAD-YAP interaction inhibition, primary screen, TEAD-YAP interaction inhibitor project, luminescence, HEK-TIYL cells; inhibition, % at 9.12 µM; TEAD-Gal4/YAP UAS-luciferase luminescence; hit rate 1.4% among 640,000; in the data active = inhibition above about 32%;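 also: 0% = median of test compound wells and 100% = reference inhibitor wells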
MITF primary – MITF inhibitors, primary screen, biochemical, AlphaScreen, human. AID 1259374, 2018. Microphthalmia-associated transcription factor (Homo sapiens), O75030. AlphaScreen MITF homodimerization, bead proximity signal. inhibition, % at 2.6 µM. hit rate 0.91% among 650,000; in the data active = inhibition above about 50%;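 also: 0% = vehicle wells with protein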
* hit, by the source's call; ! = not confirmed by another sample. In the library only some 3.5% were active in any assay of this set; here they are far more common.

SMILES	FBW7 activator	GPR151 ag	TEAD-YAP inh	MITF primary
Cc1ccc(N2C(=O)/C(=C/c3ccc(Cl)cc3)C=C2c2ccccc2)c(C)c1	0	1	-6	22
COc1ccc(C(=O)NC(=S)N2CCSCC2)cc1	0	0	-5	9
CC(C)C[C@@H](NC(=O)[C@H](Cc1ccccc1)NC(=O)c1cnccn1)B(O)O	0	2	62*	-8
O=C(Nc1ccc(O)cc1)c1cc2ccccn2n1	0	-3	56*	6
COc1ccc2c(=O)cc(C(Cl)(Cl)Cl)oc2c1	0	-1	15	3
O=C(N/N=C/c1ccc(Br)cc1)C1COc2ccccc2O1 (centres undefined)	0	0	37*	-5
O=S1(=O)c2cccc3cccc(c23)N1Cc1cccc(Cl)c1	2.1*	1	-16	8
N#Cc1ccc(C(=O)Nc2cccc(Br)c2)c(F)c1	0	1	-16	3
O=C(CSc1nc2ccccc2c(=O)n1NC(=O)CCc1c[nH]c2ccccc12)NCc1ccco1	0	0	1	7
CN(C)c1ccc(N=Cc2sc3ccccc3c2O)cc1	0	-1	76*	15
CCCCS(=O)(=O)/C=C\C=C\S(=O)(=O)CCCC	0	1	90*	0
COc1cccc2sc(=NC(=O)c3nc4ccccc4s3)n(C)c12	0	0	71*	-5
Cc1cccc(-n2c(=O)c3ccccc3n3c(=S)[nH]nc23)c1	0	0	-3	2
O=C(N/N=C/c1ccc([N+](=O)[O-])o1)c1ccc(F)cc1	0	-1	37*	1
CC1=CC(C)(C)N2C(=O)C(=O)c3cc(OC(=O)C4CCCO4)cc1c32 (centres undefined)	0	0	57*	12
COC(=O)C1=C(C)NC2=C(C(=O)c3ccccc32)C1c1cc(Cl)c(OC)c(OC)c1 (centres undefined)	0	-1	61*	14
COc1ccc(NC(=O)c2cc(-c3ccncc3)nc3ccccc23)cc1	0	0	40*	-2
COc1ccc(-n2ncc3c(Nc4cc(Cl)ccc4OC)ncnc32)cc1	0	1	41*	33
CSc1ccc(/C=C/c2ccc3cccc(O)c3n2)cc1	0	-7	34*	13
Cc1ccc(S(=O)(=O)N2CC(O)CC2C(=O)O)cc1C (centres undefined)	0	2	2	3
O=Cc1ccc(-c2ccc(NC3CC3)nc2)cc1	0	-3	34*	5
COc1ccccc1N1CCN(Cc2cc(Br)c(O)c3ncccc23)CC1	-1	0	81*	43
CS(=O)(=O)C1=NN2C(=N)/C(=C\c3ccc(Br)cc3)C(=O)N=C2S1	0	-2	-17	2
Nc1nc(-c2no[n+]([O-])c2-c2csc(N)n2)cs1	0	1	0	-10
CCc1cccc2c(C(=O)COC(=O)C34CC5CC(CC(O)(C5)C3)C4)c[nH]c12	0	0	-46	3
SMILES	FBW7 activator	GPR151 ag	TEAD-YAP inh	MITF primary
CCOC(=O)CS(=O)(=O)c1ccc(C(=O)N2CCN(c3cccc(C)c3)C(C)C2)cc1[N+](=O)[O-] (centres undefined)	0	0	52*	-7
CC1C/C(=C/c2ccccn2)C(=O)/C(=C/c2ccccn2)C1 (centres undefined)	0	1	80*	1
COC(=O)c1sccc1NC(=O)c1ccccc1C	0	0	-16	-1
O=C(CSc1nc2ccccc2[nH]1)Nc1ccc(Cl)cc1O	1	-2	35*	12
O=S(=O)(NCC1CCCO1)c1ccc(Cl)c(C(F)(F)F)c1 (centres undefined)	1	0	7	-6
FC(F)(F)C1=Nc2ccccc2N=C(c2cccs2)C1	0	0	6	10
COc1ccc2c(c1)OCC(Cc1ccc(OC)c(O)c1)C2=O (centres undefined)	0	3	50*	1
C/C(=N\NC(=O)C(F)(F)F)c1ccc(Cl)cc1Cl	0	0	-1	-1
CCO/C=C(/C(C)=O)C(=O)c1ncc(C(F)(F)F)cc1Cl	0	-2	-4	6
CC(C(=O)N1CCCCC1)(C(F)(F)F)C(F)(F)F	0	-1	-4	-6
CC(=O)c1cccc(-c2ccc(C=C3C(=O)OC(C)(C)OC3=O)o2)c1	0	0	-9	9
O=C(NCCO)c1cccc(N2CCCC2CO)n1 (centres undefined)	0	-1	4	12
CCC(C)(C)C1CCc2c(sc(NC(=O)c3ccc(Cl)cc3[N+](=O)[O-])c2C(=O)OC)C1 (centres undefined)	0	1	4	14
CC(=O)N1CCN(C2=NC(=O)/C(=C\c3ccccc3)S2)CC1	0	-2	7	7
COC(=O)CCNc1ncnc2scc(-c3ccc(C)cc3)c12	0	3	36*	1
NC(=O)c1cc(S(=O)(=O)Nc2ccc(Cl)cc2)co1	0	0	-10	8
N[C@H](C(=O)O)[C@H](O)c1ccc(O)c(O)c1	0	-2	1	54*
NNC(=O)c1ccc(CS(=O)(=O)c2ccccc2)o1	0	0	-19	-4
O=C(CN1C(=O)CSC1=O)c1ccc(Cl)cc1	0	1	0	-6
Cc1sc2nc(SCC#N)[nH]c(=O)c2c1C	1	0	46*	1
COc1ccccc1CNc1ncnc2sc(C)cc12	0	-1	32*	0
COc1cc2c(cc1OC)C(C)N(C(=O)c1ccc(F)cc1)CC2 (centres undefined)	0	2	1	-9
CCOC(=O)c1cnc2c(OC)cccc2c1NC1CCCCCC1	0	3	66*	3
Cc1nc(-c2ccccn2)cc(N2CCCCC2)n1	-1	0	40*	-5
O=C(CSc1nnnn1-c1ccc(F)cc1F)Nc1ccc2c(c1)OCCO2	0	-1	38*	3
SMILES	FBW7 activator	GPR151 ag	TEAD-YAP inh	MITF primary
Oc1cc(O)c2c(c1)O[C@H](c1ccc(O)c(O)c1)[C@@H](O)C2	0	0	-7	57*!
CCN1/C(=C/c2ccc3ccc(C)cc3[n+]2CC)Sc2cc(C)c(C)cc21	-1	2	89*	24
O=C(NC1CCCCCC1)c1ccc2c(c1)OCO2	0	-7	44*	3
COc1ccc(C2=NN(c3nc(-c4ccccc4)c4cc(Cl)ccc4n3)C(c3ccc(F)cc3)C2)cc1 (centres undefined)	0	-1	7	8
O=[N+]([O-])c1cc(S(=O)(=O)Nc2ccc(O)c(Sc3nc4ccccc4s3)c2)ccc1Cl	1	-1	-12	21
O=C(Nc1ccc(F)cc1Cl)c1n[nH]c(=O)c2ccccc12	0	0	3	0
O=C(Nc1ccc2c(c1)CCCN2C(=O)c1cccs1)NC(c1ccccc1)c1ccccc1	0	0	45*	-1
Cc1cccc(OC(=O)c2nc(S(C)(=O)=O)ncc2Cl)c1C	0	0	56*	15
COC(=O)c1c(C)oc2ccc(NS(=O)(=O)c3ccc(C(C)(C)C)cc3)cc12	0	0	29	8
